# Assay results from PubChem BioAssay (NCATS).
# Results filed as inconclusive are left out. Entries that show only a call come without a potency. A number with no mark means an inactive call. Activity calls are given as the source filed them. Unless noted, the call rests on the fitted dose curve; in most records, active means well fitted curve in the direction sought with a large enough effect; inconclusive means small, poorly fitted or top-dose-only effect, or another doubt; inactive means no such curve, though single readings can be large; an effect the other way counts as inactive or inconclusive.
# Legend:
# [1] = biological target: Calcium and integrin-binding protein 1 (Homo sapiens) (UniProt Q99828); assay: Primary qHTS for Identification of Calcium Integrin Binding Protein 1 (CIB1) Competitor (AID 1508620);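 further: GST tagged CIB1 binding a fluorescein labelled alphaIIb integrin peptide tracer; top concentration of the series differs between compounds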
# Chain of Calcium and integrin-binding protein 1 (Homo sapiens) (Q99828 whole entry, looked up): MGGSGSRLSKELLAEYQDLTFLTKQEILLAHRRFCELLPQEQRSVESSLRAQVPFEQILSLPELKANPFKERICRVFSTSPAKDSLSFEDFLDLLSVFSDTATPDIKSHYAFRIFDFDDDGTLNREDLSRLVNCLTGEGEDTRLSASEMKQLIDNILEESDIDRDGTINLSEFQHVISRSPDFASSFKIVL
# How it was run: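 CIB1-GST (1 uM final) and compound incubated 15 min at room temperature before adding FITC-alphaIIb peptide tracer (100 nM final). Competition for binding read by fluorescence polarization (ex 480, em 540) after another 15 min at room temperature.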
# [2] = biological target: Cytochrome P450 2D6 (Homo sapiens) (UniProt P10635); assay: Cytochrome P450 family 2 subfamily D member 6 (CYP2D6) small molecule antagonists: luciferase biochemical (cell-free) qHTS assay (AID 1645840; active means well fitted curve in the direction sought with a large enough effect in the repeat runs; an effect the other way counts as inactive or inconclusive; further: nearly all actives have a fitted effect of over 55% in size; further: potency means the concentration at half of the fitted maximal effect)
# Chain of Cytochrome P450 2D6 (Homo sapiens) (P10635 whole entry, looked up): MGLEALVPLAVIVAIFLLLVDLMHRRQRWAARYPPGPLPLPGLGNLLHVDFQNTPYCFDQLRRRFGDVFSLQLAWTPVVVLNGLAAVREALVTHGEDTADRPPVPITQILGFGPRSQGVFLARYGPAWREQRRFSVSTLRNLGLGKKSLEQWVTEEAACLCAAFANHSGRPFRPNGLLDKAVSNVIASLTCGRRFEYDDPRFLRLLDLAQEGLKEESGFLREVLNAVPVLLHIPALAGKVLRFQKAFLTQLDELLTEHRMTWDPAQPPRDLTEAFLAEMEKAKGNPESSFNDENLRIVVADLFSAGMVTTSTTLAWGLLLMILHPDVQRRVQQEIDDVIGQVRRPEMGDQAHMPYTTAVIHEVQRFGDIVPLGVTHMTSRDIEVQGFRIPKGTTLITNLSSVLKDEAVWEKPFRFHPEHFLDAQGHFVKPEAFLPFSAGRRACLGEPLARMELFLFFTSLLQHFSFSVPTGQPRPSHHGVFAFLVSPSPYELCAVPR
# How it was run: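 P450-Glo CYP2D6 system: proluciferin substrate converted by enzyme to luciferin, read by luminescence proportional to activity. Enzyme-substrate mix with compound 10 min at room temperature, then NADPH regeneration 1 h before detection reagent.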
# [3] = biological target: Cytochrome P450 2C9 (Homo sapiens) (UniProt P11712); assay: Cytochrome P450 family 2 subfamily C member 9 (CYP2C9) small molecule antagonists: luciferase biochemical (cell-free) qHTS assay (AID 1645842; active means well fitted curve in the direction sought with a large enough effect in the repeat runs; an effect the other way counts as inactive or inconclusive; further: nearly all actives have a fitted effect of over 55% in size; further: potency means the concentration at half of the fitted maximal effect)
# Chain of Cytochrome P450 2C9 (Homo sapiens) (P11712 whole entry, looked up): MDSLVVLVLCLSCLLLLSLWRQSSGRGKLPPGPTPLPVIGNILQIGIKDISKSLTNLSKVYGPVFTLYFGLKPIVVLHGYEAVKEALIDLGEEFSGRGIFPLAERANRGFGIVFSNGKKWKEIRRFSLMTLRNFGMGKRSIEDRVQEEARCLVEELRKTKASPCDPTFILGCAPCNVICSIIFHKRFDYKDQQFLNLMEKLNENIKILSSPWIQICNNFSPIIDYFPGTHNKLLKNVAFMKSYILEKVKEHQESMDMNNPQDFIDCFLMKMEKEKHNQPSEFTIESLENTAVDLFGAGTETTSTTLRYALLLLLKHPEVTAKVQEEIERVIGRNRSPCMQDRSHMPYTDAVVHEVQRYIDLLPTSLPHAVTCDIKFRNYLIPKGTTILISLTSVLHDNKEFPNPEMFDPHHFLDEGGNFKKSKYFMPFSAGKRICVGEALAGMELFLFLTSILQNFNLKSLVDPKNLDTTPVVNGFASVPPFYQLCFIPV
# How it was run: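 P450-Glo CYP2C9 system: proluciferin substrate with enzyme in mix containing 0.4% BSA, 10 min at room temperature, then NADPH regeneration solution added and incubated 1 h at 37C. Detection reagent stopped reaction; luminescence read after 20 min as RLU.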
# [4] = Primary qHTS for inhibitors of nuclear receptor binding SET domain protein 2 (NSD2) in an isogenic RCH-ACV NSD2 p.E1099K mutant (9B) (AID 1645876); further: nearly all actives have a fitted effect of over 70% in size; further: potency means the concentration at half of the fitted maximal effect
# [5] = biological target: Calcium and integrin-binding protein 1 (Homo sapiens) (UniProt Q99828); assay: Validation qHTS for Identification of Calcium Integrin Binding protein 1 (CIB1) Competitor (AID 1508618)
# How it was run: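 Fluorescence polarization with 1 uM CIB1-GST and 100 nM FITC-alphaIIb peptide in HEPES pH 7.4, NaCl, 5 mM CaCl2, Tween20. Compounds at up to 114 uM final, preincubated with protein 15 min; read after 15 min more at RT.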
# [6] = biological target: Papain (Carica papaya) (UniProt P00784); assay: Primary qHTS assay for inhibitors of the protease papain (AID 1645873);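 further: papain turnover of Z-FR-AMC read as the AMC fluorescence gain over 10 min; series mostly up to about 50 µM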
# Chain of Papain (Carica papaya) (P00784 whole entry, looked up, the tested form may be a part): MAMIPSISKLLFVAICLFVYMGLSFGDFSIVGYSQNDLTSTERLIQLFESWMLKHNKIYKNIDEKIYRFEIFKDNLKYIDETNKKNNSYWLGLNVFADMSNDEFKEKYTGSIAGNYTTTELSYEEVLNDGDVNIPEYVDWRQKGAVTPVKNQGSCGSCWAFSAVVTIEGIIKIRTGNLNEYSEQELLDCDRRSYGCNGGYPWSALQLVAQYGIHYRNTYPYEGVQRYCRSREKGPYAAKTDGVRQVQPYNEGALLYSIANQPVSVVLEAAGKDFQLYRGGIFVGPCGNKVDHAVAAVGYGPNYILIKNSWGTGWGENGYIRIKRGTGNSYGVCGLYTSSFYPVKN
# [7] = Primary qHTS for inhibitors of nuclear receptor binding SET domain protein 2 (NSD2) in an RCH-ACV wild type WT cells (2C) (AID 1645877); further: nearly all actives have a fitted effect of over 70% in size; further: potency means the concentration at half of the fitted maximal effect
# [8] = Primary qHTS for small molecule stabilizers of the endoplasmic reticulum resident proteome: Secreted ER Calcium Modulated Protein (SERCaMP) assay (AID 1508630)
# How it was run: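 The SH-SY5Y reporter protocol was run at 3 concentrations up to 38.3 uM (primary) or 11 concentrations (follow-up): 16 h compound, 100 nM thapsigargin for 4 h, then extracellular luciferase luminescence.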
# [9] = A High-Content qHTS Against Drug Library for the Identification of Small Molecules that Inhibit DYT1 Early Onset Primary Dystonia-Associated Cell Pathology (AID 1645839; calls by dose curve; further: potency means the concentration at half of the fitted maximal effect)
# How it was run: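 High-content imaging quantified EGFP-TorsinA mislocalization in HEK293-derived cells inducibly expressing DYT1 mutant torsinA, after 48 h exposure to compound given together with tetracycline induction. Cell count served as a toxicity channel alongside %pathology.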
# [10] = Counterscreen qHTS for small molecule stabilizers of the endoplasmic reticulum resident proteome: GLuc-NoTag assay (AID 1508627); further: potency means the concentration at half of the fitted maximal effect
# How it was run: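 Counterscreen line: SH-SY5Y-GLuc-NoTag cells, treated with compound 19 hr before a 4 hr, 100 nM thapsigargin calcium depletion. Secreted Gaussia luciferase in the medium was measured by luminescence after coelenterazine was added (0.07x final), with cells unlysed.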
# [11] = Cell Viability qHTS for small molecule stabilizers of the endoplasmic reticulum resident proteome (AID 1508629); settings: cell viability counter-screen, 100 nM thapsigargin for final 4 h;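 further: compound exposure about 46 h in total before the viability read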; further: potency means the concentration at half of the fitted maximal effect;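 on max response: human SH-SY5Y neuroblastoma cells carrying the GLuc-SERCaMP reporter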
# [12] = Confirmatory qHTS for small molecule stabilizers of the endoplasmic reticulum resident proteome: Secreted ER Calcium Modulated Protein (SERCaMP) assay (AID 1508628); further: series mostly up to about 76 µM; nearly all actives have a fitted effect of over 40% in size
# How it was run: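 Reporter secretion upon ER calcium depletion (100 nM thapsigargin, 4 h, 37C) is measured as medium luminescence with coelenterazine, after 16 h compound pretreatment of SH-SY5Y-GLuc-SERCaMP cells; primary at three concentrations up to 38.3 uM, follow-up at 11 (up to 76.6 uM).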
structure (smiles),measurement,setting,value
CCCSc1ccc2nc(NC(=O)OC)[nH]c2c1,Potency,[1],inactive
same,Potency,[2],inactive
same,Potency,[3],inactive
same,Potency,[4],0.422 µM (active)
O=C(CCc1ccncc1)NNC(=O)N1Cc2ccccc2Oc2ccc(Cl)cc21,outcome,[5],inactive
same,Potency,[6],inactive
COc1cc(/C=C/C(=O)N2CCN(CC(=O)N3CCCC3)CC2)cc(OC)c1OC,Potency,[1],inactive
same,Potency,[4],inactive
same,Potency,[7],inactive
O=C(Nc1ccc(C(=O)O)c(O)c1)c1ccccc1,Potency,[1],inactive
same,Potency,[8],inactive
same,Potency,[9],inactive
same,Potency,[2],13.8 µM (active)
same,Potency,[4],inactive
same,Potency,[7],inactive
CCCCC1C(=O)N(c2ccccc2)N(c2ccc(O)cc2)C1=O (centres undefined),Potency,[1],inactive
same,Potency,[8],inactive
same,Potency,[3],8.71 µM (active)
same,Potency,[4],0.531 µM (active)
same,Potency,[7],0.531 µM (active)
COC(=O)Nc1nc2ccc(C(=O)C3CC3)cc2[nH]1,Potency,[1],inactive
same,Potency,[8],inactive
same,Potency,[2],inactive
same,Potency,[3],inactive
same,Potency,[4],0.376 µM (active)
same,Potency,[7],0.266 µM (active)
[O-][n+]1ccccc1SSc1cccc[n+]1[O-],Potency,[1],inactive
same,Potency,[9],3.16 µM (active)
same,Potency,[2],1.34 µM (active)
same,Potency,[3],1.34 µM (active)
same,Potency,[4],0.082 µM (active)
same,Potency,[7],0.103 µM (active)
O=C(/C=C/c1ccccc1)NCCO,Potency,[1],inactive
same,Potency,[8],inactive
same,Potency,[3],5.49 µM (active)
Nc1nc2c(ncn2[C@@H]2O[C@H](CO)[C@@H](O)[C@@H]2O)c(=O)[nH]1,outcome,[5],inactive
same,Potency,[6],inactive
Cn1c(=O)c(-c2c(Cl)cccc2Cl)cc2cnc(Nc3ccc(N4CCOCC4)cc3)nc21,outcome,[5],inactive
same,Potency,[6],inactive
CNC(=O)c1c(I)c(NC(=O)CCCCC(=O)Nc2c(I)c(C(=O)O)c(I)c(C(=O)NC)c2I)c(I)c(C(=O)O)c1I,Potency,[1],inactive
same,Potency,[9],inactive
same,Potency,[2],inactive
same,Potency,[3],inactive
same,Potency,[4],inactive
same,Potency,[7],inactive
Cc1onc(-c2c(F)cccc2Cl)c1C(=O)N[C@@H]1C(=O)N2[C@@H]1SC(C)(C)[C@@H]2C(=O)O,Potency,[1],inactive
same,Potency,[4],inactive
N=C1N=C(N)c2cc3ccccc3cc21,Potency,[1],inactive
same,Potency,[10],89.1 µM (active)
same,Potency,[11],39.8 µM (active)
same,Potency,[9],35.5 µM (active)
same,Potency,[2],31.7 µM (active)
same,Potency,[3],inactive
CCCC(CCC)C(=O)OC1CC2CCC(C1)[N+]2(C)C (centres undefined),outcome,[5],inactive
same,Potency,[6],inactive
CC1(C)S[C@@H]2[C@H](NC(=O)[C@H](N)c3ccc(O)cc3)C(=O)N2[C@H]1C(=O)O,Potency,[1],inactive
same,Potency,[4],inactive
same,Potency,[7],inactive
CC1(C)S[C@@H]2[C@H](NC(=O)[C@H](NC(=O)N3CCN(S(C)(=O)=O)C3=O)c3ccccc3)C(=O)N2[C@H]1C(=O)O,Potency,[1],inactive
same,Potency,[4],inactive
same,Potency,[7],inactive
Nc1c(CC(=O)O)cccc1C(=O)c1ccc(Br)cc1,Potency,[1],inactive
same,Potency,[9],inactive
same,Potency,[2],inactive
same,Potency,[3],inactive
Nc1ccc([N+](=O)[O-])cc1O,Potency,[1],inactive
same,Potency,[3],39.9 µM (active)
same,Potency,[4],6.86 µM (active)
same,Potency,[7],7.7 µM (active)
CCCCCCCCCCCCCCCCCCN(CCCCCCCCCCCCCCCCCC)CCCN(CCO)CCO,outcome,[5],inactive
same,Potency,[6],inactive
CC(C)c1cccc(C(C)C)c1N1C(=O)c2ccc(O)cc2C1=O,outcome,[5],inactive
same,Potency,[6],inactive
CO[C@H]1O[C@@H]2O[C@]3(C)CC[C@@H]4[C@@H](C)CC[C@H]([C@H]1C)[C@]24OO3,outcome,[5],inactive
same,Potency,[6],inactive
O=C(O)Cc1ccc2c(c1)C(=O)c1ccccc1CO2,Potency,[1],inactive
same,Potency,[10],inactive
same,Potency,[12],inactive
same,max response,[11],16.2%
same,Potency,[9],inactive
same,Potency,[2],inactive
same,Potency,[3],inactive
same,Potency,[4],inactive
CC(C)NCC(O)COc1cccc2ccccc12 (centres undefined),outcome,[5],inactive
same,Potency,[6],inactive
S=c1[nH]c(-c2ccccc2)cn1-c1ccccc1,outcome,[5],inactive
same,Potency,[6],inactive
COc1cc(OC)cc(-c2cc3cnc(N)nc3nc2NC(=O)NC(C)(C)C)c1,outcome,[5],inactive
same,Potency,[6],inactive
CC(=O)O[C@H]1C[C@@]2(C)[C@@H](C[C@@H](O)[C@H]3[C@@]4(C)CC[C@@H](O)[C@@H](C)[C@@H]4CC[C@@]32C)/C1=C(\CCC=C(C)C)C(=O)O,Potency,[1],inactive
same,Potency,[4],inactive
same,Potency,[7],inactive
Brc1cc2c(cc1[C@H]1Nc3ccccc3[C@H]3C=CC[C@H]31)OCO2,outcome,[5],inactive
same,Potency,[6],inactive
COc1ccc(/C=C2\COc3ccc(C)cc3C2=O)cc1O,outcome,[5],inactive
same,Potency,[6],inactive
CCOC(=O)N1CCN(/[N+]([O-])=N/Oc2ccc([N+](=O)[O-])cc2[N+](=O)[O-])CC1,Potency,[8],inactive
same,Potency,[6],inactive
same,Potency,[4],7.42 µM (active)
